# Calls of active or inactive are those of the source. Calls come from the whole dose curve; as a rule, active = well fitted curve in the direction sought with a large enough effect; inactive = no such curve, though single readings can be large or run the other way.
# Biological target: Lysosomal acid glucosylceramidase (Homo sapiens) (UniProt P04062)
# Assay: qHTS Assay for Inhibitors and Activators of N370S glucocerebrosidase as a Potential Chaperone Treatment of Gaucher Disease: Chaperone Activity in Non-Gauche Fibroblasts After Multi-day Incubation with Compound
# Conditions: Wild-type fibroblasts, GC immunofluorescence, 5-day incubation
# Text: NIH Chemical Genomics Center [NCGC] NIH Molecular Libraries Probe Production Centers Network [MLPCN] MLPCN Grant: MH086442-01 Assay Submitter (PI): Wei Zheng Glucocerebrosidase (GC) catalyzes the hydrolysis of beta-glucocerebroside to glucose and ceramide in lysosomes. Mutations in the glucocerebrosidase gene result in Gaucher disease, an autosomal recessive lysosomal storage disorder. Many of the mutations encountered in patients with Gaucher disease are missense alterations that may cause misfolding, decreased stability and/or mistrafficking of this lysosomal protein. […] These inhibitors include iminosugar analogs and three non-iminosugar inhibitors identified from a previous HTS of 62,000 compounds with the wild type recombinant enzyme. However, the enhancement of enzyme activity by the chaperone action of an enzyme inhibitor must be balanced against the direct inhibition of the enzyme. An enzyme activator could also function as a chaperone by binding to the enzyme and helping to correct its misfolding and mistrafficking. […] This assay attempts to quantitate translocated glucocerebrosidase protein in patient-derived fibroblasts following extended compound incubation. […]
# NCGC Assay Protocol Summary: 1. […] Visualized using a fluorescence microscope and the intensity of fluorescence in the selected areas were calculated. […]
# Lysosomal acid glucosylceramidase (Homo sapiens), sequence (P04062 whole entry, looked up): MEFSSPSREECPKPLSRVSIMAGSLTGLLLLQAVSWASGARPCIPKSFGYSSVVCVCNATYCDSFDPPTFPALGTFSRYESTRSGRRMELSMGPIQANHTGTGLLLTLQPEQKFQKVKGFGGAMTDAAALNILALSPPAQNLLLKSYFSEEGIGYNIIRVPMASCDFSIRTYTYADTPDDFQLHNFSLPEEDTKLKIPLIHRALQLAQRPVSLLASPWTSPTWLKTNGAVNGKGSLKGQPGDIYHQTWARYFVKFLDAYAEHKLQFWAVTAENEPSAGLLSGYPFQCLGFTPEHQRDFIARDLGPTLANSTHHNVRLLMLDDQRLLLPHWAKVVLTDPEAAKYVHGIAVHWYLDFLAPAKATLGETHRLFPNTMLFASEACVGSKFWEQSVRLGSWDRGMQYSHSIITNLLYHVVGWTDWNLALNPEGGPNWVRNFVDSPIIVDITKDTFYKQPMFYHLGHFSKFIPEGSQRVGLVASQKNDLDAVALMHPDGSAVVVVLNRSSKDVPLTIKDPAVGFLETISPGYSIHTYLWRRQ
row,Compound,Potency
1,S=C(NCCCc1cnc[nH]1)NCCCN(Cc1ccc(Cl)c(Cl)c1)c1ccc(Br)cn1,0.708 µM (active)
2,O=S(=O)(c1ccc2ccccc2c1)N1CCN(c2nc(-c3cccs3)nc3ccccc23)CC1,1.26 µM (active)

# Source: PubChem BioAssay AID2589 (National Center for Advancing Translational Sciences (NCATS), 2010)
